Measurements reported in PubChem BioAssay AID1159580 (chemical genetic matrix, 2015).
About 2,000 (36%) of roughly 5,500 compounds were called active. Roughly 18% stayed inconclusive and do not appear here. Cut-off read from the data, not from the text of the source: active = normalized growth mostly below about 0.91 (no sharp cut-off); inconclusive = no clear call, values can overlap the other calls; inactive = mostly above about 0.92. The list shows a part of the results.

Experiment: chemical genetic growth profiling, strain panel (AID 1159580);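 note: tested at 20 µM; growth read once vehicle control cultures reached saturation at 30 °C; 1 = growth at the plate median or of vehicle wells; lower values mean less growth of the strain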
Settings: S. cerevisiae deletion strains, growth OD

Measured: normalized growth

NC(N)=NOCC[C@H](N)C(=O)O
inactive: locus YAL013W, strain DEP1, stronger effect = lower value 0.991 | locus YAL021C, strain ccr4, stronger effect = lower value 1.01 | locus YAL026C, strain drs2, stronger effect = lower value 1.01 | locus YAL030W, strain snc1, stronger effect = lower value 1 | locus YBL061C, strain skt5, stronger effect = lower value 1.02 | locus YBR009C, strain hhf1, stronger effect = lower value 1.01 | locus YBR021W, strain FUR4, stronger effect = lower value 1 | locus YBR023C, strain chs3, stronger effect = lower value 1.02 | locus YBR171W, strain sec66, stronger effect = lower value 1.02 | locus YBR229C, strain ROT2, stronger effect = lower value 0.993 | locus YBR231C, strain swc5, stronger effect = lower value 1.02 | locus YBR279W, strain paf1, stronger effect = lower value 1.01 | locus YCL011C, strain gbp2, stronger effect = lower value 1.03 | locus YCL016C, strain dcc1, stronger effect = lower value 1.01 | locus YCL029C, strain bik1, stronger effect = lower value 0.983 | locus YCL061C, strain MRC1, stronger effect = lower value 1.01 | locus YCL069W, strain vba3, stronger effect = lower value 1.01 | locus YCR088W, strain abp1, stronger effect = lower value 1.01 | locus YDL005C, strain med2, stronger effect = lower value 1.01 | locus YDL035C, strain GPR1, stronger effect = lower value 0.985 | locus YDL040C, strain nat1, stronger effect = lower value 1.01 | locus YDL074C, strain BRE1, stronger effect = lower value 1.02 | locus YDL101C, strain DUN1, stronger effect = lower value 0.99 | locus YDL134C, strain PPH21, stronger effect = lower value 0.999 | locus YDL185W, strain tfp1, stronger effect = lower value 0.975 | locus YDL192W, strain arf1, stronger effect = lower value 0.983 | locus YDR001C, strain nth1, stronger effect = lower value 1.01 | locus YDR069C, strain doa4, stronger effect = lower value 1.02 | locus YDR101C, strain arx1, stronger effect = lower value 1.01 | locus YDR137W, strain rgp1, stronger effect = lower value 1.01 | locus YDR150W, strain NUM1, stronger effect = lower value 0.984 | locus YDR159W, strain sac3, stronger effect = lower value 1.01 | locus YDR162C, strain NBP2, stronger effect = lower value 1.02 | locus YDR195W, strain ref2 0.996 | locus YDR297W, strain sur2, stronger effect = lower value 1.01 | locus YDR318W, strain mcm21, stronger effect = lower value 0.983 | locus YDR334W, strain swr1, stronger effect = lower value 1.02 | locus YDR335W, strain msn5, stronger effect = lower value 1.01 | locus YDR388W, stronger effect = lower value 0.999 | locus YDR392W, strain spt3, stronger effect = lower value 1.01 | locus YDR502C, strain sam2, stronger effect = lower value 0.995 | locus YEL003W, strain gim4, stronger effect = lower value 1.02 | locus YEL037C, strain rad23, stronger effect = lower value 1.01 | locus YEL061C, strain CIN8 (second series), stronger effect = lower value 1.02 | locus YEL061C, strain CIN8, stronger effect = lower value 0.992 | locus YER015W, strain faa2, stronger effect = lower value 1.01 | locus YER016W, strain bim1, stronger effect = lower value 1.01 | locus YER110C, stronger effect = lower value 0.984 | locus YER111C, strain swi4, stronger effect = lower value 1.01 | locus YER155C, strain BEM2 (second series), stronger effect = lower value 1.01 | locus YER155C, strain BEM2, stronger effect = lower value 0.978 | locus YER167W, strain BCK2, stronger effect = lower value 0.978 | locus YFR010W, strain ubp6, stronger effect = lower value 1.01 | locus YGL078C, strain dbp3, stronger effect = lower value 0.994 | locus YGL086W, strain mad1, stronger effect = lower value 0.978 | locus YGL167C, strain pmr1, stronger effect = lower value 1.01 | locus YGL173C, strain kem1, stronger effect = lower value 1 | locus YGL227W, strain vid30, stronger effect = lower value 1.02 | locus YGL240W, strain doc1, stronger effect = lower value 1.02 | locus YGL248W, strain PDE1, stronger effect = lower value 0.994 | locus YGL253W, strain hxk2, stronger effect = lower value 1.01 | locus YGR078C, strain PAC10, stronger effect = lower value 1.04 | locus YGR135W, strain pre9, stronger effect = lower value 1.03 | locus YGR229C, strain SMI1, stronger effect = lower value 1.02 | locus YGR252W, strain gcn5, stronger effect = lower value 1.01 | locus YHR013C, strain ard1, stronger effect = lower value 1.04 | locus YHR027C, strain rpn1, stronger effect = lower value 1 | locus YHR030C, strain SLT2, stronger effect = lower value 0.978 | locus YHR079C, strain IRE1 (second series), stronger effect = lower value 0.985 | locus YHR094C, strain hxt1, stronger effect = lower value 0.988 | locus YHR129C, strain ARP1, stronger effect = lower value 0.991 | locus YHR142W, strain chs7, stronger effect = lower value 1.03 | locus YHR200W, strain rpn10, stronger effect = lower value 0.986 | locus YIL066C, strain RNR3, stronger effect = lower value 0.979 | locus YIL073C, strain SPO22, stronger effect = lower value 0.915 | locus YIL125W, strain kgd1, stronger effect = lower value 0.992 | locus YIR030C, strain dcg1, stronger effect = lower value 0.98 | locus YJL092W, strain hpr5, stronger effect = lower value 1.01 | locus YJL095W, strain BCK1 (second series), stronger effect = lower value 1.02 | locus YJL095W, strain BCK1, stronger effect = lower value 1.04 | locus YJL115W, strain asf1, stronger effect = lower value 1.01 | locus YJL129C, strain trk1, stronger effect = lower value 1.03 | locus YJL134W, strain LCB3, stronger effect = lower value 0.987 | locus YJL154C, strain vps35, stronger effect = lower value 1.01 | locus YJL164C, strain tpk1, stronger effect = lower value 1.01 | locus YJL166W, strain qcr8, stronger effect = lower value 1.02 | locus YJL168C, strain set2, stronger effect = lower value 0.988 | locus YJL187C, strain SWE1 (second series), stronger effect = lower value 1.01
